In the library only some 18% were active in any assay of this set; here they are far more common.
LDHA block = LDHA (human) enzyme inhibition; hit rate 0.15% among 480,000; P00338; purified LDHA, NADH/diaphorase-resazurin fluorescence; stronger effect = lower value; activity change, % (values are at about 110 or 230 µM); in the data active = activity change below about -30%; inconclusive = mostly about -25% to -30%;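 also: plate controls were DMSO wells for no effect and wells without enzyme for full effect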
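Human LDH5 at 2 nM final in Tris HCl pH 7.4 with 0.06 mM NADH and 0.2 mM pyruvate, reacted 5 minutes at room temperature. Remaining NADH coupled via diaphorase/resazurin; resorufin fluorescence read at 0 and 20 minutes, normalized to enzyme-free and DMSO wells.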
VP16 counter = Gal4-VP16 reporter inhibition counter-screen; Drosophila S2 Gal4-VP16 UAS-luciferase, luminescence, 20 h; Potency, µM (highest dose often 53.6 µM), without a hit: at the top dose activity, negative = inhibition, actives largely listed as inhibitors; hit rate 3.5% among 310,000; AID 2546;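 also: Gal4-VP16 expression switched on by copper sulfate through the metallothionein promoter; potency is read from the fitted curve at half-maximal effect; nearly all actives have a fitted effect of over 50% in size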
TDP1 cell noCPT = qHTS for Inhibitors of human tyrosyl-DNA phosphodiesterase 1 (TDP1): qHTS in cells in absence of CPT; hit rate 15% among 420,000; Potency, µM (doses to about 46.2 µM), inactives show at the top dose activity change, negative = growth inhibition, actives largely listed as inhibitors; AID 686978, 2013; DT40 Tdp1-/- hTDP1 cells, no CPT, ATP luminescence, 48 h; also: potency is read from the fitted curve at half-maximal effect; nearly all actives have a fitted effect of over 55% in size
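Cells were dispensed at 400 per well, compounds added by pin tool, plates incubated ≥48 hr at 37 °C, then CellTiter-Glo added for 30 min at room temperature before luminescence reading. Line: DT40 Tdp1-/- complemented with hTDP1; camptothecin omitted.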
RORgamma inh = blocks mouse ROR gamma transcriptional activity | hit rate 5.4% among 310,000 | P51450 | Potency, µM (top dose mostly 53.6 µM), for the others: at the top dose activity change, negative = inhibition, usual class: inhibitors | Drosophila S2 Gal4-RORgamma UAS-luciferase reporter, 20 h; also: potency is read from the fitted curve at half-maximal effect; nearly all actives have a fitted effect of over 60% in size
Target sequence (P51450 whole entry, looked up, the tested form may be a part): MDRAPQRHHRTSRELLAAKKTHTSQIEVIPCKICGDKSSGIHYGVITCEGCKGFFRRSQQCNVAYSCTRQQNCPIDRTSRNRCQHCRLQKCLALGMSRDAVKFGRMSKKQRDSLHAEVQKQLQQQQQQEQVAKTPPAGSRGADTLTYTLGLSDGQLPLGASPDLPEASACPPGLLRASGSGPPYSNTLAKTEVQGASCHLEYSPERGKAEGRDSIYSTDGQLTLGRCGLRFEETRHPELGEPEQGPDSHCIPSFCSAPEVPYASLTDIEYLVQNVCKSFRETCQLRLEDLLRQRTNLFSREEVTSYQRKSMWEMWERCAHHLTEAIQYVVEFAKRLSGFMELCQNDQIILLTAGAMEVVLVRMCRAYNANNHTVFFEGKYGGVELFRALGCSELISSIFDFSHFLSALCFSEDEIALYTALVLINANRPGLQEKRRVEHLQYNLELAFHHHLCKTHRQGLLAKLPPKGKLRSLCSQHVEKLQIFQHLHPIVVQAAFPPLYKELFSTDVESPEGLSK
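In this cell-based reporter format, copper sulfate (700 uM final) drives Gal4–ROR gamma fusion expression from a metallothionein promoter in Drosophila Schneider cells; compounds preincubated 1 hr, reporter read after 20 hr at ambient temperature.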
DT40 TDP1 CPT = DT40-hTDP1 cell growth loss with CPT | chicken DT40 Tdp1-/-;hTDP1 cells + 20 nM CPT, ATP luminescence, 48 h | Potency, µM (titrated, usually from 46.2 µM), inactives show top-dose activity change, negative = growth inhibition, hits mostly inhibitors | hit rate 12% among 420,000; also: potency is read from the fitted curve at half-maximal effect; nearly all actives have a fitted effect of over 55% in size
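Cell growth measured by CellTiter-Glo luminescence after a minimum 48 h, 37 C compound exposure with 20 nM CPT in Tdp1-knockout DT40 cells stably expressing hTDP1, seeded 400/well; qHTS titration format.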
IL1B secr inh = blocks inflammasome-driven IL-1 beta release; THP-1 LPS/ATP IL-1B secretion, AlphaLISA, 16 h; stronger effect = lower value; activity change, % at 57.5 µM; hit rate 4.7% among 360,000; AID 743279; in the data active = activity change below about -50%; inconclusive = mostly about -30% to -49%
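THP-1 cells pretreated 1 hr with compounds (up to 57.5 uM final), then stimulated with LPS (250 ng/mL final) plus ATP (1.25 mM final); secreted IL-1B measured by AlphaLISA after 16 hr, decreased signal indicating inhibition.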
Numbers without * were called inactive; ? = inconclusive; . = no result shown; [ ] = dose if it differs, or a comment. Unless noted, calls follow the shape of the dose curve; as a rule, active = well fitted curve in the direction sought with a large enough effect; inconclusive = small, poorly fitted or top-dose-only effect, or another doubt; inactive = no such curve, though single readings can be large; an effect the other way counts as inactive or inconclusive. Unless noted, % is scaled to controls: 0 for no effect and ±100 for the full control effect.

SMILES | LDHA block | VP16 counter | TDP1 cell noCPT | RORgamma inh | DT40 TDP1 CPT | IL1B secr inh
COc1cc(C2CC(=O)Nc3c2c(C)nn3-c2ccc(Cl)nn2)cc(OC)c1OC (stereo not given) | -1 | . | . | . | . | .
COc1ccc(N2Cc3cccc(C(=O)NCc4ccc(F)cc4)c3C2=O)cc1 | -1 | . | . | . | . | .
CCCCCCCCN1C(=O)[C@H](CC(=O)NCCCOC)C[C@@]2(C(=O)OCC)CCCC=C12 | 10 | . | 12µM* | . | 23µM* | ?
CN1/C(=C/C(=O)CSc2ccccc2C(=O)O)C(C)(C)c2ccccc21 | -8 | -7% | 9.2µM* | 2% | ? | 8
Cc1ccc(-n2nc3c(=O)n(CCCC(=O)NCc4cccc(F)c4)nc(C)c3c2C)cc1 | -2 | -5% | 15µM* | 11% | ? | -3
O=C1c2ccccc2C(=O)N1Cc1cnc(N2CCN(c3ccccc3)CC2)s1 | -5 | 1% | 12µM* | -1% | 8.2µM* | 11
COc1ccccc1-c1cc(C(=O)NCc2ccco2)no1 | -7 | 13% | -25% | 45% | -3% | -14
COc1ccc(OC)c(Nc2nc3ccccc3nc2NS(=O)(=O)c2ccc(C)cc2)c1 | 1 | . | . | . | . | .
CCOC(=O)N1CCN(Cc2nc3c(c(=O)n(C)c(=O)n3C)n2CCC(C)C)CC1 | -7 | -10% | ? | 3% | -29% | 7
Cc1cc(/C=N/N2CCN(C)CC2)c(C)n1-c1ccccc1F | -7 | -3% | -11% | 2% | -28% | -11
O=C(O)/C=C\c1cc2c(cc1[N+](=O)[O-])OCO2 | 2 | -3% | 0% | 14% | 3% | 4
CCOc1ccc(CNC(=O)c2ccc(NC(=O)N3CCCCc4ccccc43)cc2)cc1 | 0 | . | ? | . | ? | .
Cc1ccc2nc(N(CCCN(C)C)C(=O)c3cc4ccccc4oc3=O)sc2c1 | -1 | -23% | ? | -8% | -21% | -51*
O=C(NCSc1ccccc1)c1ccccc1 | -8 | . | -28% | . | ? | 1
Cc1c(Nc2nc(-c3ccc(Cl)cc3)cs2)c(=O)n(-c2ccccc2)n1C | -4 | 6% | 10µM* | 25% | ? | ?
COc1cc(N=c2ssnc2Cl)c(OC)cc1Cl | 4 | 25µM* | 2.6µM* | ? | 2.6µM* | -88*
COc1ccc(C(=O)N(Cc2sccc2C)C2CCS(=O)(=O)C2)cc1Cl (stereo not given) | 2 | . | 18µM* | . | ? | .
O=C(NC(=S)Nc1ccc(N2CCN(C(=O)c3ccccc3)CC2)cc1)c1cccs1 | -8 | ? | 26µM* | 5.6µM* | ? | -60*
CCN(CC)c1ccc2cc(C=O)c(=O)oc2c1 | -4 | -4% | 18µM* | -11% | 29µM* | -19
c1cc(OCc2nc(-c3cccs3)no2)cc(-n2cnnn2)c1 | 5 | . | . | . | . | .
CCc1ccc(C(=O)NCc2ccc(N3CCN(C)CC3)nc2)s1 | -5 | . | . | . | . | .
COc1ccc(/C=N/OC(=O)COc2cccc(C)c2C)cc1COc1ccc(F)cc1 | 0 | . | . | . | . | .
Cc1ccc(N2CCN(c3ncccc3[N+](=O)[O-])CC2)c(C)c1 | -3 | 30% | ? | 0% | 2% | -50*
Cc1cccc(N2C(S)=C(C#N)C(=O)NC2c2cccs2)c1 (stereo not given) | -5 | ? | 13µM* | ? | 15µM* | -6
COc1ccc(CNc2cc(C)nc3ncnn23)c(OC)c1 | 5 | 11µM* | 10µM* | -23% | ? | 2
SMILES | LDHA block | VP16 counter | TDP1 cell noCPT | RORgamma inh | DT40 TDP1 CPT | IL1B secr inh
CCn1cc(C(=O)N2CCN(CC(=O)NCc3ccccc3)CC2)c2ccccc21 | 6 | . | . | . | . | .
Cc1ccc(O)c(Nc2nc3ccccc3c3nncn23)c1 | -6 | . | 9.2µM* | . | ? | .
O=C(COc1ccc(Cl)cc1)Nc1ccccc1C(=O)NCc1cccnc1 | 2 | -3% | 23µM* | 0% | ? | -28
CN(Cc1nc2ccccc2c(=O)[nH]1)c1ccccc1 | 1 | -5% | -12% | 39% | ? | 20
COC(=O)[C@@]1(Cc2ccc(F)cc2)[C@H]2c3cc(C(=O)N(C)C)n(Cc4ccc(C)o4)c3C[C@H]2CN1C(=O)c1ccccc1 | 0 | ? | 21µM* | ? | 16µM* | -24
COc1ccc(CNC(=O)COc2ncnc3ccc(Br)cc23)cc1 | -6 | . | . | . | . | .
CC1(C)Cc2ccccc2-c2nnnn21 | -2 | -4% | -6% | 10% | -16% | 22
CCOC(=O)/C(=C\c1cccnc1)C(=O)c1cc(C(C)=O)c(Nc2ccccc2)s1 | -3 | 4.5µM* | 1.8µM* | 3.5µM* | 2.1µM* | -103*
CCCCCCc1cc2cc(C(=O)Nc3cccc(OC)c3)c(=O)oc2cc1O | -12 | -31% | 3.7µM* | 6%[10 µM] | 2.6µM* | -25
CCC1CN(Cc2cn[nH]c2-c2ccccc2)Cc2cc(OC)ccc2O1 (stereo not given) | . | . | 18µM* | . | -7%[9.04 µM] | .
COc1ccc(CNc2ccc(C(=O)O)cc2C)c(OC)c1 | 0 | . | . | . | . | .
CCCNC(=O)COC(=O)/C=C/c1cccc2cccnc12 | 5 | . | . | . | . | .
O=C(c1ccccc1)N(Cc1ccco1)c1ccccn1 | 16 | . | . | . | . | .
CC1(c2ccccc2)NC(=O)N(CC(=O)NNC(=O)c2ccccc2)C1=O (stereo not given) | -10 | . | 9% | . | 11% | 6
O=C(NCCc1ccccc1)C(=O)N/N=C/c1ccc2c(c1)OCO2 | -5 | -4% | 21µM* | 23% | 23µM* | 0
Cc1cc(C)cc(NC(=O)CN(c2cccc(C)c2C)S(=O)(=O)c2ccccc2)c1 | 0 | . | 21µM* | . | 16µM* | .
CCOc1ccccc1N=CC1=C(O)CC(c2ccccc2)CC1=O (stereo not given) | 3 | 8% | ? | 31% | ? | 20
CS(=O)(=O)Nc1ccccc1C(=O)N1CCN(C(c2ccccc2)c2ccccc2)CC1 | 1 | . | . | . | . | .
Cc1ccc(C)c(-c2nn(CC(=O)Nc3ccccc3F)c(=O)c3c2CCCC3)c1 | 8 | . | . | . | . | .
COC(=O)c1sccc1S(=O)(=O)N1CCN(c2cc(Cl)ccc2C)CC1 | 2 | . | ? | . | ? | .
O=C(N1CCN(CCO)CC1)N1c2ccccc2C=Cc2ccccc21 | 6 | 6% | ? | -13% | 7% | 14
CC(=O)NCCC(=O)Nc1cc(S(=O)(=O)N2CCCCC2)ccc1N1CCN(C)CC1 | -5 | . | -8% | . | -11% | -4
O=C(Oc1c(CN2CCOCC2)cc(Cl)c2cccnc12)c1ccccc1 | -4 | 5µM* | ? | 1.8µM* | ? | ?
O=C(N/N=C/c1cccc([N+](=O)[O-])c1)c1cccc(Br)c1 | -2 | 15% | -16% | ? | ? | 2
O=[N+]([O-])c1ccc(O)c(Nc2ncnc3ccccc23)c1 | -7 | ? | 1% | ? | -8% | 29
